Entries with a potency or affinity are not part of this list. The source made the active and inactive calls. The rule behind the calls is not given here.
Assay: HepG2 cell cytotoxicity, dose response, cytotoxicity control, plate reader, dry powder, set 6 (AID 743311)
Conditions: series mostly up to 26 µM
For Cc1ccc(C(C)C)c(OCCn2c(=O)[nH]c3ccccc32)c1, the outcome was “inactive”.
In the case of COc1cc(C)ccc1OCCn1cnc2ccccc21, the outcome is reported as “inactive”.
In the case of CSc1nc2ccccc2n1CCOc1ccc(C)cc1, the outcome is reported as “inactive”.
In the case of FC(F)(F)c1cccc(OCCn2cnc3ccccc32)c1, the outcome is reported as “inactive”.
For CC(C)Oc1cccc(OCCn2cnc3ccccc32)c1, the outcome was “inactive”.
For Cc1ccc(OCCn2cnc3ccccc32)c(C)c1, the outcome was “inactive”.
With CS(=O)(=O)c1ccc(OCCn2cnc3ccccc32)cc1 the outcome was “inactive”.
With CCc1nc2ccccc2n1CCOc1ccccc1 the outcome was “inactive”.
In the case of Clc1ccccc1OCCn1cnc2ccccc21, the outcome is reported as “inactive”.
With Cc1ccc(OCCn2cnc3cc(C)c(C)cc32)cc1 the outcome was “inactive”.
For Cc1cccc(OCCn2c(=S)[nH]c3c(F)cccc32)c1, the outcome was “inactive”.
In the case of CSc1nc2ccccc2n1CCOc1ccccc1, the outcome is reported as “inactive”.
For CCCCc1nc2ccccc2n1CCOc1ccccc1, the outcome was “inactive”.
With Fc1ccc2c(c1)[nH]c(=S)n2CCOc1ccccc1 the outcome was “inactive”.
For COCc1nc2ccccc2n1CCOc1ccc(C(C)(C)C)cc1, the outcome was “inactive”.
With CC(C)(C)c1ccc(OCCn2c(CO)nc3ccccc32)cc1 the outcome was “inactive”.
In the case of OCc1nc2ccccc2n1CCOc1ccccc1, the outcome is reported as “inactive”.
For CC(C)c1ccccc1NCCn1c(=S)[nH]c2ccccc21, the outcome was “inactive”.
For CCSc1nc2ccccc2n1CCOc1ccccc1, the outcome was “inactive”.
For Clc1ccc(OCCn2cnc3ccccc32)c(Cl)c1, the outcome was “inactive”.
With Cc1cccc(OCCn2c(=S)[nH]c3ccc(C(F)(F)F)cc32)c1 the outcome was “inactive”.
